Records with an inconclusive call do not appear. Where a call stands in place of a potency, no number is given. The source made the active and inactive calls. The call rests on the fitted dose curve; in most records, active means well fitted inhibition curve with a large enough effect; inconclusive means small, poorly fitted or top-dose-only effect; inactive means flat fitted curve, though single readings scatter.
target: Phospholipid hydroperoxide glutathione peroxidase GPX4 (Homo sapiens) (UniProt P36969); assay: Primary qHTS Assay for Inhibitors of Recombinant Selenoprotein Glutathione Peroxidase 4 (GPX4) (AID 1845192); settings: recombinant GPX4, GR-coupled NADPH fluorescence, 15 min; series mostly up to 50 µM; further: nearly all actives have a fitted effect of over 65% in size
Sequence (P36969 whole entry, looked up): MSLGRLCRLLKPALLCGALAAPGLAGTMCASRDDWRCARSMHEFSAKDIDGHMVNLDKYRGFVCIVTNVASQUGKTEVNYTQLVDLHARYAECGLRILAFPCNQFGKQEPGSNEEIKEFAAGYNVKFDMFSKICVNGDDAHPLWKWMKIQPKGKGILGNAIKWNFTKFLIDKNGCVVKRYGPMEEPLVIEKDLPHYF
Procedure, shortened: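 qHTS, GR-coupled: GPX4 200 nM + cpd 30 min RT → GSH 1 mM, NADPH 0.5 mM, GR 100 nM → CHP 0.5 mM start; fluor 340/450 at t0 and t15 min; no-enzyme wells as control.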

| SMILES | Potency |
| --- | --- |
| N[C@H](Cc1c[nH]c2ccccc12)C(=O)O | inactive |
| CC1(C)O[C@@H]2[C@@H](CO[C@@]3(COS(N)(=O)=O)OC(C)(C)O[C@@H]23)O1 | inactive |
| CC(=O)c1ccc2c(c1)N(CCCN1CCC(CCO)CC1)c1ccccc1S2 | inactive |
| NCCC(O)(P(=O)(O)O)P(=O)(O)O | inactive |
| CCCCOc1ccc(C(=O)CCN2CCCCC2)cc1 | inactive |
| COc1ccc(CCN2CCC(Nc3nc4ccccc4n3Cc3ccc(F)cc3)CC2)cc1 | inactive |
| CCOC(=O)[C@H](CCc1ccccc1)N[C@@H](C)C(=O)N1Cc2ccccc2C[C@H]1C(=O)O | inactive |
| CCCC(=O)O[C@]1(C(=O)CO)CC[C@H]2[C@@H]3CCC4=CC(=O)CC[C@]4(C)[C@H]3[C@@H](O)C[C@@]21C | inactive |
| CCN1CCCC1=O | inactive |
| CC(C)(C(=O)c1cccnc1)c1cccnc1 | inactive |
| C=C1C(=C/C=C2\CCC[C@]3(C)[C@@H]([C@H](C)/C=C/[C@@H](O)C4CC4)CC[C@@H]23)C[C@@H](O)C[C@@H]1O | inactive |
| CC[N+](CC)(CCNC(=O)C(=O)NCC[N+](CC)(CC)Cc1ccccc1Cl)Cc1ccccc1Cl | inactive |
| CN(C)/N=N/c1nc[nH]c1C(N)=O | inactive |
| CNCC[C@@H](Oc1ccccc1C)c1ccccc1 | inactive |
| CC(=O)Oc1ccc(C(c2ccc(OC(C)=O)cc2)c2ccccn2)cc1 | inactive |
| N[C@H](CO)C(=O)O | inactive |
| CN(C(=O)CN(CCO)CC(=O)N(C)C(C)(C)Cc1ccccc1)C(C)(C)Cc1ccccc1 | inactive |
| CN(C)CCOc1ccccc1Cc1ccccc1 | inactive |
| C[n+]1c2cc(N)ccc2cc2ccc(N)cc21 (tested in a mixture with another compound) | inactive |
| CCOC(=O)n1ccn(C)c1=S | inactive |

From PubChem BioAssay (NCATS)
